Screens as filed in PubChem.
Rows were chosen to be rich in hits. Some 1.1% of all compounds tested hit in one or more screens of this group.
Mito fusion yeast: inhibitors of mitochondrial division or activators of mitochondrial fusion; S. cerevisiae fusion-defective mutant growth rescue, CellTiterGlo 48 h; Potency, µM (series often up to 46.1 µM), for inactives: at the highest dose growth rescue (activation), usual class: activators; 320,000 compounds, 0.23% hits; AID 485298; active = well fitted activation curve with a large enough effect; inconclusive = small, poorly fitted or top-dose-only effect; inactive = no such curve, though single readings can be large or run the other way; note: potency is the fitted concentration of half-maximal effect; % of control where 0% means no effect; nearly all actives have a fitted effect of over 45% in size
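Yeast fusion mutant, YPEG (non-fermentable carbon), compound, 48 h at 37C non-permissive; CellTiterGlo added, 10 min RT, luminescence read. Rescued growth = division inhibition.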
MBNL1 CUG block: MBNL1-poly(CUG) RNA binding inhibition; TR-FRET MBNL1-His/biotin-(CUG)12 binding, 665/545 ratio; Q9NR56; 280,000 compounds, 0.036% hits; Potency, µM (top dose mostly 57.5 µM), inactives show top-dose activity change, negative = inhibition, actives largely listed as inhibitors; AID 2675; active = well fitted inhibition curve with a large enough effect in the signal ratio, with a control signal flat, not every such curve was filed as active; inconclusive = small, poorly fitted or top-dose-only effect, or effect the other way, or a change in a side signal; inactive = no such curve, though single readings can be large or run the other way; the % refers to the signal ratio; note: potency is the fitted concentration of half-maximal effect; % is set by controls: 0 for no effect and ±100 for the full control effect
Target sequence (Q9NR56 whole entry, looked up): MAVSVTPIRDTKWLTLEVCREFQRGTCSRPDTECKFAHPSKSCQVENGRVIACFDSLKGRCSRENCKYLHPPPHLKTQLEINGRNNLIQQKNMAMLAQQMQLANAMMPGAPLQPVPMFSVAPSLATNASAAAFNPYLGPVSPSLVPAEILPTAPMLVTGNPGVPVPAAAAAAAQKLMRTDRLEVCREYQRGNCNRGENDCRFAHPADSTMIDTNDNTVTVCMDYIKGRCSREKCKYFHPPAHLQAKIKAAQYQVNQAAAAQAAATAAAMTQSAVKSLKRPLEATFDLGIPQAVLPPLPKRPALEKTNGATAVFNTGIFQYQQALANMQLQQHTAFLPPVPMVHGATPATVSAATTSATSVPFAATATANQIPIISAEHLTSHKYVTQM
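Compound titration spanned 92 nM–58 uM against the MBNL1-His/biotin-(CUG)12 complex. After 60 min at room temperature with 5 nM streptavidin-XL665 and 0.055 ng/ul terbium anti-His, ratiometric 665/545 nm emission (Ex 340 nm) normalized to controls.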
CtBP-E1A inh: blocks the CtBP interaction with E1A. 340,000 compounds, 0.49% hits. activity change, % (test concentration not listed). AID 651724. AlphaScreen GST-E1A/His-CtBP binding, 1536-well; hits give low values; note: % is set by controls: 0 for no effect and ±100 for the full control effect
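AlphaScreen with 125 nM GST-E1A and 125 nM His-CtBP (5X stocks) in Tris pH 8.0, 300 mM NaCl, BSA, Tween 20, TCEP. Compounds preincubated 2 h at 37 deg C, then glutathione donor/nickel acceptor beads added for 1 h at 37 deg C in dark.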
Six1-Eya2 inh: blocks human Six1 binding to Eya2. activity change, % (test concentration not listed). AlphaScreen GST-Six1/His-Eya2 binding, biochemical; hits give low values. 360,000 compounds, 0.56% hits. Q15475+O00167; note: % is set by controls: 0 for no effect and ±100 for the full control effect
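GST-Six1 + His-Eya2 (5X stock: 250/500 nM); Tris pH 8.0, 300 mM NaCl, 0.05% BSA, 0.02% Tween 20; GSH donor/Ni acceptor beads; 1 h 37 °C dark; AlphaScreen readout.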
uPA surface inh: blocks generation of uPA at the cell surface | AID 540303 | 330,000 compounds, 0.31% hits | cell surface uPA generation assay, qHTS | Potency, µM (doses to about 38.3 µM), for inactives: at the highest dose activity change, negative = inhibition, usual class: inhibitors; active = well fitted inhibition curve with a large enough effect; inconclusive = small, poorly fitted or top-dose-only effect; inactive = no such curve, though single readings can be large or run the other way; tested in mouse RAW 264.7 cells; note: potency is the fitted concentration of half-maximal effect; % is set by controls: 0 for no effect and ±100 for the full control effect; nearly all actives have a fitted effect of over 55% in size
Starred values were filed as active, the others as inactive; ? = inconclusive; nt = no result given; ! = a repeat was not active; [ ] = remark or other dose. Cut-off read from the data, not from the text of the source, unless noted: active = activity change below about -65%; inconclusive = mostly about -30% to -63%; inactive = weaker than that.

SMILES	Mito fusion yeast	MBNL1 CUG block	CtBP-E1A inh	Six1-Eya2 inh	uPA surface inh
Cc1onc(-c2ccccc2Cl)c1C(=O)N1CCN(c2cccc(Cl)c2)CC1	1%	-3%	1	-11	2.2µM*
COc1ccc(C(CCN2CCOCC2)c2c(OC)cc(OC)c3c(-c4ccccc4)cc(=O)oc23)cc1 (stereo not given)	nt	nt	-13	-22	14µM*
C(=N\Nc1nc2ccccc2[nH]1)/c1cccc2cccnc12	-2%	nt	nt	-84*	?
O=C(Oc1c(Cl)cc(Cl)c2cccnc12)N1CCOCC1	-3%	14%	-10	3	3%
CCOC(=O)[C@]12CCCC=C1N(Cc1ccc3c(c1)OCO3)C(=O)[C@H](CC(=O)N1CCN(C(=O)C3CC3)CC1)C2	nt	nt	7	0	nt
COc1cccc(-c2oc3c(c2C(=O)OCCN(C)C)C(O)CCC3)c1 (stereo not given)	nt	nt	5	-6	nt
COc1ccc(N2C(=O)c3ccccc3NC(=O)C2C(=O)NCc2ccco2)cc1 (stereo not given)	nt	nt	3	-4	nt
Cc1cc(NC(c2cccnc2)c2ccc3cccnc3c2O)no1 (stereo not given)	6%	?	-93*	-88*	-13%
O=S1(=O)CC(N2CCCC2)CN1Cc1cn(Cc2ccccc2)nn1 (stereo not given)	nt	nt	2	2	nt
COC(=O)CCCCC1SCC2NC(=O)NC21O (stereo not given)	0%	0.71µM*	-7	8	-1%
Oc1ccc(N=Nc2c(O)ccc3ccccc23)cc1	-4%	?	-75*	-70*	-26%
O=C(Nc1cccc([N+](=O)[O-])c1)Nc1ccc2c(c1)CCC2	1%	17%	-5	-13	-12%
Cc1ccc(Cc2c(C3CCCCC3)nc3c4ccccc4ccn23)cc1	nt	nt	1	0	nt
CC(c1ccccn1)C(C)(O)C(C)c1ccccn1 (stereo not given)	nt	nt	0	1	1%
CCc1ccc(C(=O)c2cn(CC(=O)Nc3cccc(OC)c3)c3ccc(OC)cc3c2=O)cc1	-2%	nt	nt	nt	nt
COc1cccc(/C=C/C(=O)Nc2ccc3nc4n(c(=O)c3c2)CCCC4)c1OC	-1%	?	-78*	?	?
Cc1ccc(S(=O)(=O)Nc2ccc(C(=O)N3CCCC3)cc2)cc1	-2%	-4%	2	1	0%
C[C@H]1C=CC(=O)O[C@H]1c1ccccc1	nt	nt	3	4	2.5µM*
C/C(=N\NC(=O)c1ccc(O)cc1)c1cccc(NC(=O)c2ccccc2C)c1	1%	5%	-4	-15	10µM*
Cc1cc2c(c(=O)n1Cc1ccccc1)C1O[C@](c3ccsc3)(Cc3cc(C#N)ccc31)O2	-5%[9.22 µM]	27%[11.5 µM]	nt	nt	nt
COC(=O)c1sc2nc3c(cc2c1N)C(=O)CC(C)(C)C3	-1%	4%	11	3	-8%
COc1ccc2c(c1)c1ncnc(N3CCN(Cc4ccc5c(c4)OCO5)CC3)c1n2C	-3%	2%	nt	nt	nt
O=C(CCCC(=O)c1ccccc1)Nc1ccc(F)cc1	5%	-7%	4	-1	9%
O=C(Nc1ccccc1C(=O)O)c1ccc(NC(=O)C2CCCCC2)cc1	4%	8%	-77*	-83*	-7%
Cc1ccc(C(c2cc(Cl)c3cccnc3c2O)N2CCN(C)CC2)cc1 (stereo not given)	?	32%	-85*	?	-1%
SMILES	Mito fusion yeast	MBNL1 CUG block	CtBP-E1A inh	Six1-Eya2 inh	uPA surface inh
CCC(=O)NC(c1cccs1)c1cc([N+](=O)[O-])c2cccnc2c1O (stereo not given)	0%	nt	-83*	-85*	-9%
Cc1ccc(N=Cc2cc(Cc3ccccc3Cl)cc([N+](=O)[O-])c2O)c(O)c1	-29%	-6%	-6	-10	8.9µM*
O=[N+]([O-])c1ccc2c(c1)S(=O)(=O)C=C2	-112%	nt	nt	nt	nt
COC(=O)c1cc(=O)n(-c2ccccc2)c(=Nc2ccccc2)s1	1%	13%	-18	5	4.5µM*
CC(=O)Nc1cccc(C(=O)/C=C/c2ccc(/C=C/C(=O)c3cccc(NC(C)=O)c3)cc2)c1	-5%	?	nt	nt	nt
Cc1cc2c(c(=O)n1Cc1ccccc1)C1O[C@](CCCCN3C(=O)c4ccccc4C3=O)(Cc3cc(C#N)ccc31)O2	1%[9.22 µM]	4%[11.5 µM]	nt	nt	nt
O=C(O)c1ccc2c(c1)C(=O)N(CCc1ccc(O)cc1)C2=O	5%	nt	nt	nt	nt
Cn1c2ccccc2c(=O)c2cc(C#CC3=CCCCC3)ccc21	-11%	nt	-9	-13	6.3µM*
Cc1cc(OC(C)C(=O)NC2CC(C)(C)NC(C)(C)C2)c2c(C)c(C)c(=O)oc2c1 (stereo not given)	nt	nt	1	6	nt
CC1=NN(c2nc3ccccc3[nH]2)C(=O)C1Cc1ccccc1 (stereo not given)	-5%	8%	-81*	-91*	2%
Cc1cccc(NC(=O)c2cnc3ccccn3c2=O)c1	6%	7%	-17	4	?
CCn1c(=N)n(CCOc2ccc(Br)cc2)c2ccccc21	-4%	nt	nt	nt	nt
O=c1cc(CO)[nH]nc1CO	nt	nt	-2	-17	nt
CC(C)OCC(O)CN1CCC(Cc2ccccc2)CC1 (stereo not given)	1%	-5%	nt	1	5%
O=C(NC1CCCC1)C1c2ccccc2OCC(=O)N1Cc1ccco1 (stereo not given)	nt	nt	3	-4	nt
CC(=O)/C(=C/c1ccccc1)C(=O)Nc1ccccc1C	1%	-10%	nt	1	2.8µM*
O=c1nc2s/c(=C\c3ccco3)c(=O)n2nc1Cc1ccc(F)cc1	2%	23%	-80*	-81*	2%
CN1CCN(C(c2ccccn2)c2cc(Cl)c3cccnc3c2O)CC1 (stereo not given)	-4%	17%	nt	-89*	?
Cc1noc(/C=C/c2nn(C)cc2Cl)c1[N+](=O)[O-]	-23%	7%	nt	11	4.5µM*
COCCN1CN(S(=O)(=O)c2ccccc2)c2nc3ccccc3nc21	7%	?	-2	-82*	-6%
N=C(N)c1ccc(N=Nc2c(O)ccc3c2[nH]c2ccccc23)cc1	nt	nt	-67*	?	-3%
CCCCNc1nc(=S)[nH]c2cc(OC)c(OC)cc12	3%	12%	-93*	-91*	-5%
O=C(c1ccccc1O)N1N=C(C(F)(F)F)CC1(O)c1ccc([N+](=O)[O-])cc1 (stereo not given)	-15%	?	nt	-3	19%
COc1cc(-c2nc3ccccn3c2NCc2ccccc2)ccc1SC1CCCCC1	-21%	nt	nt	-13	?
Cn1c2cc(B(O)O)sc2c2cnn(Cc3c(F)cccc3Cl)c(=O)c21	0%	nt	nt	nt	nt
Cc1ccc(C2CC(=O)Nc3c2ccc2ccccc32)cc1[N+](=O)[O-] (stereo not given)	22µM*	19%	-1	-21	-7%
